The experiment has as its target Tumor susceptibility gene 101 protein (Homo sapiens) (UniProt Q99816). The experiment is described as follows: qHTS Assay for Iinhibitors of HIV-1 Budding by Blocking the Interaction of PTAP/TSG101: Hit Validation in TR assay. In a few lines: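 Texas Red-PTAP peptide (50 nM) binding to Tsg101 binding domain (10 uM), both final, in pH 7.5 HEPES buffer, read as polarization after 20 min at room temperature; compounds pinned before peptide addition.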

Structures are written as SMILES. Results filed as inconclusive are left out. Where a call stands in place of a potency, no number is given. Calls of active or inactive are those of the source. The call rests on the fitted dose curve; in most records, active means well fitted inhibition curve with a large enough effect; inconclusive means small, poorly fitted or top-dose-only effect; inactive means no such curve, though single readings can be large or run the other way.
Potency means the concentration at half of the fitted maximal effect.

Chain of Tumor susceptibility gene 101 protein (Homo sapiens) (Q99816 whole entry, looked up, the tested form may be a part): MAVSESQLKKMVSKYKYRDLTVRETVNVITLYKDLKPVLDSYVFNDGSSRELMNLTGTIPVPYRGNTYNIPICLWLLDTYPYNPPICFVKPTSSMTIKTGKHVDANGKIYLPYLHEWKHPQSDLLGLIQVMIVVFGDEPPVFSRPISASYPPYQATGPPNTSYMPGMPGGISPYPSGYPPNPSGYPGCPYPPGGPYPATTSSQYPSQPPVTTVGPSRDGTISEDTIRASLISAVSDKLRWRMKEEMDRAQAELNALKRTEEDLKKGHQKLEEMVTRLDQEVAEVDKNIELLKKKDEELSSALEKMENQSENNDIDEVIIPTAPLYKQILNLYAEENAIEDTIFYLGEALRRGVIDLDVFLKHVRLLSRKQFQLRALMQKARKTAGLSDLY

Turning to `COCCCNC(=O)C(C#N)c1nc2ccccc2nc1N1CCCC1` (centres undefined), the Potency entry was “inactive”. Regarding `Cc1c2ccccc2nc2c(F)c(NC(C)C)c(F)c(F)c12`, the Potency result is “inactive”. With `CCN1CCc2c(sc(NC(=O)CSc3ccccc3)c2-c2nc3ccccc3s2)C1`, the Potency entry is “inactive”. The result for `COC(CNC(=O)c1ccc2c3c(onc13)-c1ccccc1C2=O)OC` reads “inactive”; that for `Cc1ccccc1-n1c(SCc2c(C)noc2C)nnc1-c1cccnc1`, “inactive”; that for `NC(=O)CSc1nc2c(sc3ccccc32)c(=O)n1CCCC(=O)NCC1CCCO1` (centres undefined), “inactive”. The entry for `O=[n+]1c2c(n([O-])c3cc(F)c(N4CCCC4)cc31)CCC2` is “inactive”; for `COc1ccccc1NC(=O)c1sc2nc(Cc3ccccc3)cc(C(F)(F)F)c2c1N` it is “inactive”; for `C=CCn1c(=O)[nH]c2nc3cc(N=CN(C)C)c(C)cc3nc2c1=O` it is 18.3 µM (active). Take `CCOc1ccc2nc3cc(NCc4ccc(OC)cc4)ccc3c(N)c2c1`: the Potency result was “inactive”. `COc1ccc(OC)c2c1C(=O)c1ccccc1C2=O`: the Potency result is “inactive”.

As to `Cc1cc[n+](-c2[nH]c(=O)sc2/C=N/N=C(\[O-])c2ccccc2)cc1C`, the Potency result is “inactive”. With `CCC1(c2ccccc2)NC(=O)N(CC(=O)Nc2ccc(OC)nc2)C1=O` (centres undefined), the Potency result was “inactive”. For `COc1ccccc1N1C(C)=CC(=C(C#N)c2nc3ccccc3s2)C=C1C`, the Potency entry was “inactive”. Take `CC(C)(C)OC(=O)NC(Cc1ccccc1)C(=O)N1CCC(C(=O)NCC(=O)Nc2ccc(F)cc2)CC1` (centres undefined): the Potency entry is “inactive”. The entry for `COc1ccc(C2C(C(=O)c3cccs3)=C(O)C(=O)N2c2nnc(C)s2)cc1OC` (centres undefined) is “inactive”; for `O=C(Nc1nc2c(s1)CN(Cc1ccccc1)CC2)c1cccc(S(=O)(=O)N2CCc3ccccc32)c1` it is “inactive”. `O=C1Nc2ccccc2/C1=C/c1cnc(-c2ccccc2)[nH]1`: the Potency entry was “inactive”. With `Cc1cc(NS(=O)(=O)c2ccc(NC(=O)COc3c(C)cc(Br)cc3C)cc2)no1`, the Potency result was “inactive”.

For the compound `c1ccc(-c2cnn3c(-c4ccccc4)c(-c4ccccc4)nc3n2)cc1`, the Potency result is “inactive”. On to `COCCCNC(=O)c1ccc2c3c(onc13)-c1ccccc1C2=O`, for which the Potency entry is “inactive”. Turning to `Cn1c(=O)c(Nc2ccc(Cl)cc2)c2c3c(cccc31)C(=O)c1ccccc1-2`, the Potency entry was “inactive”. As for `COc1ccc(CCn2c(NN=C(C)C)nc3c2c(=O)[nH]c(=O)n3C)cc1`, the Potency result was “inactive”. On to `CC(C)(C)c1cc[n+](-c2[nH]c(=O)sc2/C=N/NC(=O)c2ccccc2[O-])cc1`, for which the Potency entry is “inactive”. For the compound `O=c1c(/C=C(\O)c2ccc(F)cc2)nc2ccccc2n1-c1ccccc1`, the Potency result is “inactive”.

Turning to `CC1(C)Cc2c(C#N)c(SCCC#N)nc(N3CCOCC3)c2CS1`, the Potency entry is “inactive”. Regarding `O=C(O)c1ccccc1C1=Nc2ccc(O)cc2Oc2cc(O)ccc21`, the Potency entry was “inactive”. The result for `Cc1ccccc1C1CC(=O)Oc2cc(O)ccc21` (centres undefined) reads “inactive”; that for `Cc1c(C(=O)Nc2cccc(C(F)(F)F)c2)sc2nc3n(c(=O)c12)CCCC3`, “inactive”. As to `Cc1cccc(N2C(=O)c3cccc4c(N(C)CCO)ccc(c34)C2=O)c1`, the Potency result was “inactive”.

Consider `CCCCCCc1cc2cc(C(=O)NC)c(=N)oc2cc1O`, for which the Potency result was “inactive”.

On to `N=c1oc2ccc3ccccc3c2cc1-c1nc(-c2ccccc2)cs1`, for which the Potency entry is “inactive”. The entry for `Cc1ccc(/C=C/C(=O)Nc2ccc(S(=O)(=O)Nc3onc(C)c3C)cc2)cc1` is “inactive”. For the compound `CCc1ccc(/C=C2/C(=O)N(C)C(=S)N2CC(=O)OC)s1`, the Potency result is “inactive”.

As for `Cc1ccccc1-c1ccc(/C=C2/SC(N3CCOCC3)=NC2=O)o1`, the Potency result is “inactive”. For `Cc1cc[n+](-c2[nH]c(=O)sc2/C=N/NC([S-])=Nc2ccccc2)cc1`, the Potency result was “inactive”. Take `O=C1N=C(N2C=CC(=C3C=CNC=C3)C=C2)/C(=C/N=NC(=O)c2ccccc2O)S1`: the Potency result was “inactive”. As for `CNc1ccc2c3c(cccc13)C(=O)N(C)C2=O`, the Potency result is “inactive”.

With `Cc1cc2nc3c(=O)n(Cc4ccccc4)c(=O)[nH]c3nc2cc1N`, the Potency result was “inactive”.

Values taken from PubChem BioAssay AID651599 (National Center for Advancing Translational Sciences (NCATS), 2012).
